GSIS activator: GLuc luminescence reporter in INS-1E cells, primary screen for activators of glucose-dependent secretion of insulin; INS-1E GLuc reporter insulin secretion, 2-3 h; activation, % at 16.6 µM; actives 0.61% (n = 370,000); AID 743287;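 active means lowest replicate activation of at least 40%, so every replicate reaches that level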;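 further: 0% = median of neutral control wells and 100% = median of IBMX positive control wells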
MLL AF4-AF9 inh: blocks AF4 peptide binding to human AF9; P42568; AlphaScreen, biotin-AF4 peptide binding to FLAG-AF9; inhibition, % at 10 µM; actives 0.47% (n = 350,000);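 active means every replicate reaching a set inhibition limit, whatever the replicate mean, cut at about 25% in these data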;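 further: 0% = plate neutral control median and 100% = total signal loss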
Target sequence (P42568 whole entry, looked up): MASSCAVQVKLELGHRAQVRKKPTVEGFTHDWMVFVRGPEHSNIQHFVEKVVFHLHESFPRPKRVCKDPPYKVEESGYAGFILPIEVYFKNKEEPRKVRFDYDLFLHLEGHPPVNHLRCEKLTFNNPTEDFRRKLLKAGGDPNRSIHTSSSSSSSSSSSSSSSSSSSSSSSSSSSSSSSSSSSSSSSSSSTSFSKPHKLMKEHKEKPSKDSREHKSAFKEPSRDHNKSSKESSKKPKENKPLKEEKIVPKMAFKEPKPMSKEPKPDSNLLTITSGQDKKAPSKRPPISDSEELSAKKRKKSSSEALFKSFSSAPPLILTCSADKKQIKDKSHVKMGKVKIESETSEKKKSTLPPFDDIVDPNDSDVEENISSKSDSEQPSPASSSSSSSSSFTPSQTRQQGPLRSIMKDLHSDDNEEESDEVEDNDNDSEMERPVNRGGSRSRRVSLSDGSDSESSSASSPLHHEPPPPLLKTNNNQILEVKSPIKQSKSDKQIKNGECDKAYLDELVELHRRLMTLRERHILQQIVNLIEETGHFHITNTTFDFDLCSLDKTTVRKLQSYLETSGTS
ERAP1 HTS inh: ERAP1 (human) enzyme inhibition; Q9NZ08; recombinant ERAP1, Leu-AMC fluorescence, 60 min; inhibition, % at 10.7 µM; actives 0.15% (n = 340,000); AID 652197;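 active means mean replicate inhibition of at least 30%, or all replicates individually reaching that 30% level; inactive means mean below 30% and not every replicate reaching it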;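 further: 0% = neutral control wells and 100% = L-leucinethiol positive control wells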
RAD52 inh: inhibitors of human RAD52 DNA annealing; recombinant RAD52 DNA annealing, FRET fluorescence; actives 0.46% (n = 360,000); AID 651710; P43351; inhibition, % at 18.7 µM;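 active means every replicate showing at least 50% inhibition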
PGC1a acetyl inh: lowers PGC1a acetylation signal in U2OS cells. AlphaScreen anti-acetyl-lysine; with virally co-expressed GCN5 acetyltransferase. actives 0.17% (n = 350,000). inhibition, % at 15.6 µM;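 active means every replicate shows inhibition of at least 40%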;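 further: 0% = neutral control wells and 100% = positive control wells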
RAD54 branch: blocks human RAD54 Holliday junction branch migration; Q92698; FAM/BHQ fluorescence; inhibition, % at 10.4 µM; actives 0.14% (n = 360,000);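 active means mean normalized replicate activity at least 40 and at least half of replicates scoring 40 or more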;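 further: 0% = median of neutral control wells and 100% = median of positive control wells; inhibitors cause a drop in the FAM fluorescence signal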
* = called active by the depositor; nt = not tested or not shown. Rows were chosen to be rich in hits. Some 1.4% of all compounds tested hit in one or more screens of this group.

SMILES	GSIS activator	MLL AF4-AF9 inh	ERAP1 HTS inh	RAD52 inh	PGC1a acetyl inh	RAD54 branch
O=C(Nc1cccc(Cl)c1)c1cnn2cccnc12	58.3*	nt	nt	nt	-4.4	-6.4
Cn1c(=O)[nH]c(=O)c2c1[nH]c(=S)n2Cc1ccc(Cl)cc1	-19.4	-7.8	44.6*	-12.8	nt	0.0
COc1ccccc1C#Cc1ccc([C@H]2[C@H]3CN(C(=O)C4CC4)CCCCN3[C@H]2CO)cc1	nt	-3.6	5.3	0.6	9.2	-5.8
c1nc(SSc2ncnc3nc[nH]c23)c2[nH]cnc2n1	-3.4	8.3	32.7*	-4.5	15.8	nt
CO[C@@H]1CN(C)C(=O)c2cc(NC(=O)CC(F)(F)F)ccc2OC[C@@H](C)N(S(=O)(=O)c2cn(C)cn2)C[C@H]1C	5.4	-2.5	1.1	-59.8	4.3	-2.0
C[C@@H]1CN([C@@H](C)CO)C(=O)c2cccc(NC(=O)c3ccncc3)c2O[C@@H]1CN(C)Cc1ccc(Oc2ccccc2)cc1	nt	23.6	-0.1	2.0	-0.2	3.8
CC(C)(C)OC(=O)N1O[C@H]2C[C@@H]1[C@@H]1[C@@H]2N=NN1C12CC3CC(CC(C3)C1)C2	44.3*	3.1	-4.2	7.0	-1.9	-10.8
COc1cc(/C=C/C(=O)OCC(=O)NCCc2ccccc2)ccc1OC(F)F	61.1*	-1.0	0.3	-50.5	nt	-4.6
CCCCCCSc1ccc([C@@H]2[C@H]3C(=O)N(CC)C(=O)[C@H]3[C@]3(C(=O)OC)CCCCN23)cc1OC	nt	47.5*	2.7	-195.0	-15.2	-14.6
CCOC(=O)c1c(NC(=O)c2nn(CC)cc2Br)sc2c1CCCCC2	nt	nt	nt	nt	-10.3	-6.4
CN(CCc1ccccc1)c1cc2c(c3c1ccn3C)C1CCC2O1 (stereo not drawn)	-29.3	27.6*	nt	1.4	4.2	-1.3
CC(C)NC(=O)N1CC2(C1)[C@@H](c1ccccc1)[C@@H](CO)N2C(=O)C1CCC1	-17.3	nt	nt	nt	nt	nt
Oc1ccc(C=NNc2ccccn2)c(O)c1	-4.6	41.8*	-2.7	1.3	nt	nt
C[C@@H]1CCCCO[C@@H](CN(C)C(=O)Nc2ccc(C(F)(F)F)cc2)[C@H](C)CN([C@H](C)CO)C(=O)c2cc(NS(=O)(=O)c3cccs3)ccc2O1	-4.7	0.2	-2.6	-53.6	11.7	-2.8
C[C@@H]1CN([C@@H](C)CO)C(=O)c2cc(NC(=O)CCCCCC(=O)Nc3ccccc3N)ccc2O[C@@H](C)CCCCO[C@@H]1CN(C)C(=O)Nc1ccc(C(F)(F)F)cc1	9.3	-4.1	-3.6	5.0	6.0	2.8
C[C@H](CO)N1C[C@H](C)[C@@H](CN(C)Cc2ccc(Cl)c(Cl)c2)Oc2ccc(NC(=O)CCCN(C)C)cc2CC1=O	5.7	17.7	-0.5	59.5*	-6.6	19.5
COc1ccc(OC)c(-c2nnc3n2N=C(c2ccc(OC)c(OC)c2)CS3)c1	80.4*	-0.8	2.4	-15.1	nt	5.4
COc1ccc(CCNS(=O)(=O)c2cn(C)cn2)cc1OC	43.7*	-1.8	-7.2	-5.7	3.4	2.7
Cc1ccc(-c2nc(NC(=O)c3nn(C)cc3[N+](=O)[O-])sc2C)cc1C	-0.4	-10.4	-1.4	-12.7	91.2*	0.1
C/C=C/c1cccc(-c2nc(C(=O)NC3CCC3)cc3c2[C@@H](CCO)N([S@](=O)C(C)(C)C)C3)c1	-26.7	nt	nt	nt	nt	nt
O=C(Nc1ccc(F)cc1)N1CCCCN2[C@H](CO)[C@@H](c3ccc(-c4ccccc4F)cc3)[C@H]2C1	nt	9.7	-0.3	53.4*	-22.1	8.3
O=C(CC1CC1)N1CC(=O)N2[C@H](C1)[C@@H](c1ccc(-c3ccccc3)cc1)[C@@H]2CO	23.8	-9.3	0.0	1.1	-11.9	nt
CN(C)C(=O)C[C@H]1CC[C@@H]2[C@H](COC[C@@H](O)CN2Cc2ccc(C(F)(F)F)cc2)O1	6.0	-4.8	-1.5	-1.5	6.9	-2.9
C=CCNc1ncnc2c1ncn2[C@H]1CN(Cc2cc(OC)c(OC)c(OC)c2)C[C@@H](CO)O1	41.7*	-0.4	18.9	11.0	7.0	-5.7
COc1cccc(S(=O)(=O)N[C@@H]2CC[C@@H](CCNC(=O)Cc3ccncc3)O[C@@H]2CO)c1	14.1	-1.0	3.0	-19.5	-1.2	-0.6
SMILES	GSIS activator	MLL AF4-AF9 inh	ERAP1 HTS inh	RAD52 inh	PGC1a acetyl inh	RAD54 branch
CCCN(C)C[C@H]1OCCCC[C@H](C)Oc2ccc(NC(=O)c3ccncc3)cc2C(=O)N([C@H](C)CO)C[C@H]1C	17.7	nt	nt	nt	6.1	nt
CCCNC(=O)C[C@H]1CC[C@@H]2[C@H](COc3ccc(NC(=O)C4CCCC4)cc3C(=O)N2C)O1	-5.6	-0.1	-0.1	2.8	-8.4	-4.6
O=C(N1CCOCC1)N1CCN(c2ccccn2)CC1	46.0*	nt	nt	nt	-11.5	-11.9
O=c1c2cc(F)ccc2sn1-c1ccccc1Cl	201.6*	-10.7	60.7*	0.4	nt	-4.6
COc1ccc([N+](=O)[O-])c2c(=O)ccoc12	41.0*	nt	nt	nt	nt	nt
Cc1ccccc1S(=O)(=O)N1C[C@H](O)COC[C@@H]2O[C@H](CC(=O)NCc3ccccc3Cl)CC[C@H]21	-3.7	nt	nt	nt	-2.2	-2.5
CC1(C)CC[C@]2(C(=O)O)CC[C@]3(C)C(=CC[C@@H]4[C@@]5(C)CC[C@H](O[C@@H]6O[C@H](C(=O)O)[C@@H](O)[C@H](O[C@@H]7OC[C@H](O)[C@H](O)[C@H]7O)[C@H]6O)C(C)(C)[C@@H]5CC[C@]43C)[C@@H]2C1	200.1*	-0.2	nt	-19.6	25.1	-2.8
CCCCNC(=O)c1ccc(CS(=O)(=O)c2ccccc2OC)o1	-1.2	-12.0	-0.9	-2.3	44.2*	-6.3
C[C@@H]1CN([C@@H](C)CO)C(=O)c2cc(NC(=O)Cc3ccccc3)ccc2O[C@@H](C)CCCCO[C@@H]1CN(C)C(=O)Nc1cccc2ccccc12	-4.1	-1.1	1.5	-18.2	-12.1	-0.8
COc1ccccc1CNC(=O)CCn1c(=O)oc2ccccc21	8.3	-6.3	2.2	-12.2	nt	-15.0
C[C@H](CO)N1C[C@H](C)[C@@H](CN(C)C(=O)C2CCCCC2)Oc2ncc(C#CC3CC3)cc2C1=O	-10.1	nt	nt	nt	-11.0	nt
COc1ccc2c3c(n(C)c2c1)[C@@H](CO)N(C(C)=O)CC31CN(C(=O)c2ccccc2)C1	17.4	nt	nt	nt	nt	nt
Cc1cc(C)c2c(=O)[nH]n(C3CCOC(C)(C)C3)c2n1 (stereo not drawn)	9.1	1.7	-3.9	-9.9	2.0	-12.9
O=C(Nc1nnc(-c2ccc(Cl)cc2)o1)NC1CCCCC1	59.0*	nt	nt	nt	7.5	1.1
C[C@@H]1CN([C@H](C)CO)C(=O)Cc2cc(NC(=O)Nc3cccc4ccccc34)ccc2O[C@@H]1CN(C)Cc1ccc(C(=O)Nc2ccccc2N)cc1	6.2	-8.6	0.9	-9.8	0.6	nt
COc1cc2c(cc1OC)-c1cc(NCc3ccccn3)nc(=O)n1CC2	62.6*	nt	nt	nt	6.1	-14.8
Cc1cc(Nc2ccc3c(c2)OCCO3)c2ccccc2n1	21.2	4.5	-0.9	3.6	nt	nt
O=C(N/N=C/c1ccc(Cl)cc1Cl)Nc1ccccc1	42.2*	nt	nt	nt	-1.5	-4.1
COc1ccc(CN(C)C[C@H]2Oc3ccc(NC(=O)NC4CCCCC4)cc3CC(=O)N([C@H](C)CO)C[C@@H]2C)cc1	-10.1	nt	nt	nt	nt	nt
Cc1ccccc1Nc1c(-c2ccccn2)nc2ccccn12	-7.5	41.8*	1.7	15.2	2.9	nt

Bioassay records deposited in PubChem by Broad Institute.
